From PubChem BioAssay AID485344 (National Center for Advancing Translational Sciences (NCATS), 2010)
Hit rate of the full screen: of about 340,000 compounds, about 6,900 (2%) were called active. The full list was thinned out, with actives kept by preference. Unmarked numbers belong to inactive results. Cut-off read from the data, not from the text of the source: active = inhibition above about 30%; inactive = below that, where a call was filed.
Note: 0% is about no effect.

What follows are molecules tested against D(2) dopamine receptor (Homo sapiens) (UniProt P14416) (assay: HTS Assay for Allosteric Antagonists of the Human D2 Dopamine Receptor: Primary Screen for Antagonists). Conditions: HEK293 TREx D2 cells, calcium flux, dopamine EC80; at 10 µM; stronger effect = higher value.
Chain of D(2) dopamine receptor (Homo sapiens) (P14416 whole entry, looked up): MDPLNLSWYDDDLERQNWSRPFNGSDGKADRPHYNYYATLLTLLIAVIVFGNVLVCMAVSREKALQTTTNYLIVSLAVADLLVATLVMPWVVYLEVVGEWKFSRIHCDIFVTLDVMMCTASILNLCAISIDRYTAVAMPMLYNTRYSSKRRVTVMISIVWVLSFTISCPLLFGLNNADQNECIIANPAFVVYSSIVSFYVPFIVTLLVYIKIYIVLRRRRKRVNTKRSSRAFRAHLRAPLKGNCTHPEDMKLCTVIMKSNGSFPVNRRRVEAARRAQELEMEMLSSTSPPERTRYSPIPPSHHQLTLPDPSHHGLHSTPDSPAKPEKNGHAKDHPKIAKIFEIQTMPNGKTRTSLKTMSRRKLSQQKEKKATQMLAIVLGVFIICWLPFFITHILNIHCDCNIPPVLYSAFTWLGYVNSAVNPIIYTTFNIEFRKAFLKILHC
Outline: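 In this primary screen, negative modulation is detected by tracking calcium flux after an EC80 dopamine challenge in inducible HEK293 T-REx D2 cells preexposed to test compound for 180 s.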
Molecule CCOC(=O)N1CCN(C(=O)COC(=O)c2cccc(S(C)(=O)=O)c2)CC1 has an inhibition of -13.9%.
For O=C(c1ccccc1)c1ccc2nc(N3CCCCC3)c3nncn3c2c1, the inhibition was -2.11%.
COc1cc(C(=O)N(C)Cc2cccc(OC)c2OC)ccc1OCC(=O)Nc1cccc(C(F)(F)F)c1 was tested, and the inhibition was -10.9%.
Work on Cc1ccc(S(=O)(=O)N2[C@@H](c3ccccc3F)C(C(=O)O)=CC[C@H]2c2ccc(Cl)cc2)cc1 yielded an inhibition of 16%.
Molecule Cc1cccc(-c2oc3ccc(-c4ccc5c(c4)OCO5)cc3c2C#Cc2cncn2C)c1 has an inhibition of 11.3%.
Work on Nc1nnc(SCn2nnc3ccccc3c2=O)s1 yielded an inhibition of -2.28%.
O=C(Nc1ccc(-c2nnc(-c3ccccc3)o2)cc1)C1CCCO1 (stereo not given) showed an inhibition of -12.9%.
CC(C)n1ncc2c(C(=O)NCc3ccccc3CN(C)C)cc(C3CC3)nc21 was tested, and the inhibition was 79.9% (active).
For CCc1ccc(CCC(=O)Nc2ccc(S(N)(=O)=O)cc2)o1, the inhibition was 43.5% (active).
In the case of CCOC(=O)c1c(Cc2ccc(Cl)cc2)c[nH]c1C, the inhibition is reported as -4.64%.
CN(CC(=O)Nc1ccc(F)c(F)c1F)C(=O)Cn1cnc2c1c(=O)n(C)c(=O)n2C showed an inhibition of 2.66%.
Cc1cc(C(=O)N/N=C/c2ccccc2[N+](=O)[O-])c(C)o1 gave an inhibition of 2.69%.
With CCCCN1C(=O)C(=O)N(CC(=O)Nc2cccc(C(C)=O)c2)C1=O the inhibition was 2.29%.
In the case of OCC1(Cc2ccccc2)CCN(Cc2cc3ccccc3o2)CC1, the inhibition is reported as 94.6% (active).
For COc1ccc(CNC(=O)COC(=O)c2c(C)nn(-c3ccccc3)c2C)cc1OC, the inhibition was 5.14%.
CN1CCN(CCCCOc2cccc3ccccc23)CC1 showed an inhibition of 15.6%.
With Cc1ccc(/C=C/C(=O)OCC(=O)Nc2cccnc2Cl)cc1 the inhibition was 13%.
CCN(CC(=O)Nc1ccc(OC)cc1)C(=O)c1ccc(Cl)c(S(=O)(=O)N2CCCC2)c1 gave an inhibition of -15.2%.
O=S(=O)(NCCS(=O)(=O)N1CCN(c2ccccc2)CC1)c1ccc(F)cc1 was tested, and the inhibition was -7.02%.
For CCCCOCCCNC(=O)c1ccccc1OCC, the inhibition was -16%.
CC(=O)N1C(=O)C2(Nc3ccccc3N2)c2ccccc21 was tested, and the inhibition was 34.2% (active).
Molecule COc1ccc(S(=O)(=O)N2CCOCC2)cc1NC(=O)c1ccc(OCC(C)C)c(OC)c1 has an inhibition of -9.24%.
With CC(C)CCN1CCN(Cc2cn[nH]c2C2CCCCC2)CC1CCO (stereo not given) the inhibition was 56.2% (active).
With COc1ccc(CN2C3CCCC2CC(NC(=O)c2cccc(F)c2)C3)cc1 (stereo not given) the inhibition was 80.1% (active).
Molecule COc1ccccc1CNC(=O)c1ccc(CS(=O)(=O)c2ccccc2)o1 has an inhibition of 22.7%.
With OC(COc1cccc2ccccc12)CN1CCN(c2ccccn2)CC1 (stereo not given) the inhibition was 75.1% (active).
For O=C(c1cccc(Cl)c1)N1CCN(Cc2ccccc2)CC1, the inhibition was 7.63%.
For Cc1ccc(S(=O)(=O)NCCNC(C)c2ccc(Br)cc2)cc1 (stereo not given), the inhibition was -7.75%.
Work on CCC(C)CCN1CCN=C1N(C)C (stereo not given) yielded an inhibition of -4.14%.
Work on O=C(O)C(c1ccccc1)C1(O)CCCCC1 (stereo not given) yielded an inhibition of 2.2%.
With Cc1ccc(-n2nc(C)c(/C=N/NC(=O)c3cccs3)c2Cl)cc1 the inhibition was 32.5% (active).
CCc1ccccc1NC(=O)CN(C)C(=O)c1cc(C2CC2)nn1-c1ccccc1 showed an inhibition of 2.39%.
Cc1cccc(C)c1NC(=O)COC(=O)c1c(C)nn(-c2ccccc2)c1C showed an inhibition of 1.57%.
Work on CCO[C@@H]1OC(C(=O)N2CCOCC2)=C[C@H](C)[C@H]1CCCO yielded an inhibition of -3.13%.
CCCCn1c(O)c(N=NC(=O)Cn2c(C(F)(F)F)nc3ccccc32)c2ccccc21 was tested, and the inhibition was 16.8%.
For O=C(NCc1ccccc1CN1CCCC1)C1CCN(S(=O)(=O)c2ccc(Cl)cc2)CC1, the inhibition was 9.19%.
With Cc1cccc(N2CCN(C(=O)c3cccc(N4C(=O)C5C6C=CC(C6)C5C4=O)c3)CC2)c1C (stereo not given) the inhibition was -3.04%.
O=C(c1cccc(C(=O)N2CCN(c3ccc(F)cc3)CC2)c1)N1CCN(c2ccc(F)cc2)CC1 gave an inhibition of 19.6%.
In the case of O=C(CN1CCN(S(=O)(=O)c2ccc(Cl)s2)CC1)N1CCCCC1, the inhibition is reported as -11.9%.
With CC1CN(C(=O)CCC(=O)NC2CCN(Cc3ccccc3)CC2)c2ccccc2O1 (stereo not given) the inhibition was -8.98%.
Nc1nc(SC23CC4CC(CC(C4)C2)C3)ns1 was tested, and the inhibition was -8.79%.
O=C(Nc1ccncc1)c1ccc([N+](=O)[O-])cc1Cl gave an inhibition of 0.87%.
In the case of O=C(CCN1CCN(c2ccccc2)CC1)NNC(=S)Nc1ccccc1, the inhibition is reported as 61.2% (active).
With O=C(NC1CCN(Cc2ccccc2)CC1)c1ccccc1F the inhibition was 21.8%.
For CC(C)Cc1nnc(NC(=O)CCNC(=O)c2ccccc2Cl)s1, the inhibition was -3.78%.
Molecule CCCC(NCC(=O)Nc1ccccc1C(=O)NC1CC1)c1ccccc1 (stereo not given) has an inhibition of -15.9%.
In the case of CCOC(=O)C1=C(C)NC2=C(C(=O)CC(C)(C)C2)C1c1ccsc1 (stereo not given), the inhibition is reported as -9.11%.
With O=C(NCC(c1ccco1)N1CCc2ccccc21)c1cccc(F)c1 (stereo not given) the inhibition was 5.81%.
With CC(OC(=O)/C=C/c1ccccc1)C(=O)NC1CCCCC1C (stereo not given) the inhibition was -2.14%.
With COc1cc(/C=C/C(=O)N2CCc3ccccc3C2)cc(OC)c1OC the inhibition was -15.7%.
With Cc1ccc(C(C)(C)C)c(OCCCCN2CCCC2)c1 the inhibition was 31% (active).
For O=C(Oc1ccc(Br)cc1)c1cccnc1, the inhibition was 38.5% (active).
For COc1ccccc1CNC(=O)C1CCN(c2nc3ccccc3o2)CC1, the inhibition was 9.79%.
Work on O=C(/C=C/c1cccc([N+](=O)[O-])c1)OCC(=O)N1CCOCC1 yielded an inhibition of 13.9%.
O=C(CN1CCN(C(=O)c2ccco2)CC1)Nc1ccc(Cl)c(C(F)(F)F)c1 gave an inhibition of 0.954%.
